# Compound activity deposited in PubChem BioAssay by several laboratories.
# TcdB inh = TcdB glycohydrolase inhibition; TcdB glycohydrolase enzymatic assay, plate reader; inhibition, % at 9.99 µM; actives 0.24% (n = 350,000); AID 652162; in the data active = inhibition above about 10%
# MazF activator = increases E. coli MazEF RNase cleavage of RNA | actives 0.32% (n = 350,000) | P0AE70 | AID 504720 | FAM/BHQ RNA-DNA oligo cleavage fluorescence, 5 h | activation, % at 20 µM; in the data active = activation above about 50%
# PfHsp40 yeast = restores yeast growth despite PfHsp40 toxicity | growth rescue, % at 12.5 µM | S. cerevisiae expressing PfHsp40, growth rescue, ATP luminescence | actives 0.68% (n = 340,000); in the data active = growth rescue above about 28%, passing the limit was not always enough;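 also: yeast W303a lacking pdr1 and pdr3 grown in galactose medium; growth measured after three days at 30 °C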
# Sa ugtP lethal = growth inhibition of S. aureus ugtP deletion strain. growth inhibition, % (concentration not given with the values). S. aureus RN4220 ugtP deletion, OD600 growth, 16 h. AID 1259309. actives 0.54% (n = 330,000); in the data active = growth inhibition above about 68%;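 also: plate controls were untreated wells for no effect and antibiotic for full effect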
# RN4220 kill = kills Staphylococcus aureus RN4220; S. aureus RN4220 growth, OD600, 16 h; inhibition, % (no concentration beside the values); actives 0.33% (n = 330,000); in the data active = inhibition above about 85%;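 also: plate controls were untreated cells for no effect and reference antibiotic for full effect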
# Mtb hypoxia rep = inhibitors of hypoxia-regulated fluorescent reporter in Mycobacterium tuberculosis. M. tuberculosis hypoxia-regulated fluorescent reporter, fluorescence. fluorescence inhibition, % (no concentration beside the values). actives 0.1% (n = 300,000). AID 1159583; in the data active = fluorescence inhibition mostly above about 23%, no sharp cut-off; inactive = mostly below about 17%
# Active calls of the source: *; ? = inconclusive; . = no result shown; + = active, no number. This is a sample that favours compounds with a hit; in the whole collection about 1.3% have one here.
SMILES,TcdB inh,MazF activator,PfHsp40 yeast,Sa ugtP lethal,RN4220 kill,Mtb hypoxia rep
O=C(NN=Cc1ccncc1)c1ccccc1,.,.,.,8,2,12
COc1ccc(C=NNC(=O)c2cc(C)oc2C)cc1O,10*,5,-1,1,-1,12
C[C@@H]1CN([C@H](C)CO)S(=O)(=O)c2ccc(C#CC3(O)CCCC3)cc2O[C@H]1CN(C)C(=O)Nc1ccccc1,-1,.,.,.,.,.
NS(=O)(=O)c1ccc(N2CCCC2=O)c([N+](=O)[O-])c1,1,3,-1,0,4,-5
N#CCCN(C(=O)COC(=O)c1cc(=O)c2ccccc2o1)c1ccccc1,10*,2,-1,2,1,-6
O=S(=O)(NN=Cc1ccc2c(c1)OCCO2)c1ccc(Cl)cc1,.,.,.,4,2,2
C[C@H](CO)N1C[C@H](C)[C@H](CN(C)CC2CCOCC2)Oc2cc(C#CC3CC3)ccc2S1(=O)=O,0,.,.,.,.,.
CN(C)/N=C/c1ccc([N+](=O)[O-])cc1[N+](=O)[O-],1,3,31*,.,.,.
CC1CCN(c2ccc3c(c2)S(=O)(=O)c2cccc(C(=O)NCc4ccc(F)cc4)c2C3=O)CC1,1,+,-1,-7,9,7
C[C@H]1CN([C@@H](C)CO)C(=O)c2cc(-c3cccc(C(=O)N(C)C)c3)cnc2O[C@@H]1CN(C)S(=O)(=O)c1ccccc1,-2,.,.,.,.,.
CC=C(C)C(=O)OC(c1cc2ccc(=O)oc2cc1OC)C(O)C(C)(C)O (configuration not stated),.,.,.,-7,7,9
CC(C)CC#Cc1ccc2c(c1)O[C@@H](CN(C)Cc1ccncc1)[C@@H](C)CN([C@H](C)CO)S2(=O)=O,0,.,.,.,.,.
Cc1ccc(NC(=S)Nc2cccc3cnccc23)cc1C,1,6,377*,-4,-2,-6
CCOc1ccc(Oc2c(C=NNC(C)=O)c(C)nn2-c2ccccc2)cc1,.,.,.,7,-5,9
CCCCn1c(=O)c(C(=O)NCc2ccncc2)c(O)c2ccccc21,.,-2,219*,-5,-6,2
O=C(C[C@@H]1CC[C@@H]2[C@H](COC[C@@H](O)CN2C(=O)c2ccc3c(c2)OCO3)O1)NC1CCCC1,0,.,.,.,.,.
CC(C)N1CCN(Cc2cc3c(cc2Cl)OCO3)CC1CCO (configuration not stated),0,83*,-2,10,7,-9
O=C1C=CC(=O)N1c1ccc(Nc2ccccc2)cc1,1,-2,236*,0,1,3
NC(Cc1ccc(O)cc1)c1nnc(C(CO)NC(=O)C2CCNCC2)o1 (configuration not stated),.,.,.,-1,4,7
O=C(c1cccs1)N1CCN(CC=Cc2ccccc2)CC1,.,.,.,4,-2,1
O=C(O)c1cc(-c2ccccc2Cl)n(-c2cccc(Cl)c2)n1,13*,-11,0,10,-10,0
Cc1cc(C)c(S(=O)(=O)N2CCC(C(=O)NCc3ccc(Cl)cc3Cl)CC2)c(C)c1,.,8,38*,-21,-13,7
COc1cccc(S(=O)(=O)Nc2ccc3c(c2)[C@@H]2C[C@H](CC(=O)NCc4cccc(F)c4)O[C@H](CO)[C@@H]2O3)c1,0,.,.,.,.,.
C=CCC[C@H](Cc1ccc(F)cc1)C(=O)OC[C@H](Cc1c[nH]c2ccccc12)NC(=O)[C@H](CC=C)CC(=O)NCCO,2,10,32*,.,.,.
CC(C)COc1ccc(C(=NO)c2ccccc2)cc1,.,.,.,86*,22,3
SMILES,TcdB inh,MazF activator,PfHsp40 yeast,Sa ugtP lethal,RN4220 kill,Mtb hypoxia rep
CN(N=Cc1ccc(Cl)cc1Cl)c1ncc(Cl)cc1C(F)(F)F,.,.,.,54,-1,0
O=C(Nc1cccc(NC(=O)c2cccc(F)c2)n1)c1cccc(F)c1,1,5,1,19,90*,-2
CCOc1ccc(C(=O)Nc2ccc(NC(=O)c3ccccc3)cc2)cc1Br,1,4,-1,6,5,21
CN(C)CC(=O)N1CC2(C1)[C@@H](c1ccccc1)[C@@H](CO)N2S(=O)(=O)c1ccccc1,-1,.,.,.,.,.
O=C(C[C@@H]1CC[C@H](NC(=O)Nc2cc(F)ccc2F)[C@H](CO)O1)NCCCN1CCOCC1,0,.,.,.,.,.
CCC(=O)NC(c1ccc(C)cc1)c1cc(Cl)c2cccnc2c1O (configuration not stated),.,-7,?,.,.,.
CC(C)c1ccc(C=NNC(=O)c2nnn(-c3nonc3N)c2CN(C)C2CCCCC2)cc1,.,.,.,-1,3,3
Clc1ccc2c(N/N=C/c3ccccc3Br)ccnc2c1,0,-12,2,.,.,.
CCOC(=O)C1CCN(C(=O)c2cc3c(=O)n4cccc(C)c4nc3s2)CC1,2,4,32*,-1,1,7
O=C(Nc1ncccn1)c1ccc([N+](=O)[O-])o1,0,91*,0,-6,6,7
N#CCCn1cc(C(=O)Nc2ccccc2Cl)c(-c2ccc(F)cc2)n1,0,1,47*,9,7,18
CN1C(=O)c2cc(NC(=O)c3cccc(F)c3)ccc2OC[C@H]2O[C@H](CC(=O)NCC3CCCCC3)CC[C@@H]21,11*,.,.,.,.,.
COc1ccc2c3c([nH]c2c1)[C@H](CO)N(Cc1nccs1)CC31CCN(C(=O)C2CCOCC2)CC1,0,.,.,.,.,.
C=CCN1C(=O)/C(=C/c2ccc(O)cc2)SC1=Nc1nccs1,.,.,.,21,-1,1
CN(CC(=O)Nc1ccc(OC(F)(F)F)cc1)C(=O)/C=C/c1cc2c(cc1[N+](=O)[O-])OCO2,4,4,0,-2,2,30*
COc1ccc2c3c(n(C)c2c1)[C@H](CO)N(S(=O)(=O)c1cn(C)cn1)CC31CCN(C)CC1,0,.,.,.,.,.
CC(C)CC1CN=C(Nc2ccccc2)N1CCCC1CCCCC1 (configuration not stated),.,.,.,-35,-1,-10
CC12CCC(O)CC1=CCC1C2CCC2(C)C3=NN=CC3CC12 (configuration not stated),0,1,86*,18,2,4
O=C(Nc1cccc(Cl)c1)NC1CC2CCC1C2 (configuration not stated),2,6,-1,2,3,32*
Cc1cc(C)nc(SCc2cc(=O)c(OC(=O)c3ccco3)co2)n1,0,3,0,1,2,-5
CSCCC1NC(=O)N(CC(=O)N2CCc3ccccc3C2)C1=O (configuration not stated),1,2,50*,-2,0,-2
CSc1nc(Cl)cc(Nc2ccc(O)cc2)n1,15*,6,-1,7,2,12
CCOC(=O)CSc1nc2cc(C)cc(C)c2cc1C#N,.,25,0,11,11,.
CCn1cc(C(=O)O)c(=O)c2cc(F)c(N3CCN(C(=S)NC(=O)c4ccc(F)cc4)CC3)cc21,1,0,1,84,86,7
COc1ccc(S(=O)(=O)Nc2ccc(N3CCOCC3)cc2)cc1,-80,-10,2,5,-1,-1
C[n+]1c2n(c3ccccc31)N=C(c1ccc(-c3ccccc3)cc1)CS2,1,5,0,101*,100*,6
COc1cc(NC(=O)Cn2cnc3sc(C)c(S(=O)(=O)N4CCN(C)CC4)c3c2=O)cc(OC)c1OC,.,.,.,2,2,1
C=C1C(=O)C23CCC4C(C)(C(=O)OC)CCCC4(C)C2CCC1(O)C3 (configuration not stated),0,0,242*,.,.,.
